Reference: PubChem BioAssay (NCI)
The panel holds about 83,000 compounds, 20% with a hit somewhere; the sample as a whole holds those more often.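 Method: cells in 96-well plates; compound added at one concentration; 48 h incubation; percent growth measured; values under 10 scored active.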 The source made the active and inactive calls.

Experiments:
Assay in all cases: NCI-60 one-dose screen, 48 h (100 = growth as untreated, 0 = no growth, -100 = all killed)
Conditions in all cases: 10 µM unless noted
[1] = tested on: NCI-H23 lung
[2] = tested on: NCI-H226 lung
[3] = tested on: NCI-H322M lung
[4] = tested on: HOP-62 NSCLC
[5] = tested on: NCI-H460 lung
[6] = tested on: HOP-92 NSCLC
[7] = tested on: A549/ATCC NSCLC
[8] = tested on: 786-0 renal
[9] = tested on: COLO 205 colon
[10] = tested on: NCI-H522 lung

Measured: growth

CC(C)CN1CC(C(=O)Nc2ccc3c(c2)-c2ccccc2C3)CC1=O (stereo unspecified)
inactive: [1] 81% [50 µM] | [2] 64.9% [50 µM] | [3] 69.6% [50 µM] | [4] 50.7% [50 µM] | [5] 81.8% [50 µM] | [6] 58.5% [50 µM] | [7] 78.7% [50 µM] | [8] 70.7% [50 µM] | [9] 87.7% [50 µM]

COc1ccc(-c2cc(-c3ccc(OC)cc3)nc(NCCCNc3ccnc4cc(Cl)ccc34)n2)cc1
active: [8] -88.6% | [9] 2.44%
inactive: [1] 81.3% | [2] 70.5% | [3] 98.4% | [4] 87.4% | [6] 55.9% | [10] 87.4% | [7] 17.8%

CC(=O)Nc1c(Cl)cc(Cl)c2c1Cc1cc([N+](=O)[O-])ccc1-2
inactive: [1] 94.6% | [2] 113% | [3] 99% | [4] 90.5% | [6] 100% | [10] 91.9% | [7] 82.4% | [8] 75.7% | [9] 93.4%

O=C1NC(=C(Cl)Cl)/C(=N/S(=O)(=O)NCCc2c[nH]c3ccccc23)N1
inactive: [1] 97.4% | [2] 86% | [3] 27.7% | [4] 56.9% | [6] 39% | [10] 17.2% | [7] 99.3% | [8] 66.5% | [9] 110%

COc1ccc(-c2ccc(-c3ccc(C(=N)N)cn3)s2)cc1
inactive: [1] 98.8% | [2] 84.5% | [3] 91.9% | [4] 90% | [6] 80% | [10] 82.4% | [7] 63.6% | [8] 99.7% | [9] 62.4%

CN1C(=O)/C(=C/c2ccc(C(=O)Nc3ncc(Cc4ccc(F)cc4)s3)cc2)SC1=S
inactive: [1] 62.1% | [2] 65.3% | [3] 52% | [4] 44.9% | [6] 44.2% | [10] 39% | [7] 46.8% | [8] 51.9% | [9] 72.3%

Cn1ncc2ccc(-c3nc(-c4ccccc4)[nH]c3-c3n[nH]c(=O)n3C3CC3)cc21
inactive: [1] 93.7% | [2] 97.7% | [3] 111% | [4] 95.1% | [6] 61.3% | [10] 81.5% | [7] 93.7% | [8] 88.8% | [9] 109%

CC1(C)OC(=O)C(=Cc2cccc(Br)c2)C(=O)O1
inactive: [1] 103% | [2] 96.2% | [3] 113% | [4] 88.1% | [6] 85.8% | [10] 77.5% | [7] 87.9% | [8] 109% | [9] 104%

CC[C@]12C=CCN3CC[C@@]4(c5ccc(OC)cc5N(C)[C@H]4[C@@](O)(C(=O)OC)[C@@H]1OC(=O)CCCN1CCOCC1)[C@@H]32
inactive: [1] 106% | [2] 108% | [3] 106% | [4] 99.1% | [6] 94.5% | [10] 100% | [7] 101% | [8] 96.9% | [9] 108%

COc1ccc(Cc2cnc(NC(=O)c3sc4ccccc4c3Cl)s2)cc1
inactive: [1] 28.4% | [2] 49.7% | [3] 50.8% | [4] 26.3% | [6] 79.8% | [7] 24.4% | [8] 36.7% | [9] 10.2%
active: [5] 4.16%

Cc1nc2sc(C(=O)Nc3ccc(Cl)cc3)c(N)c2cc1C(O)c1ccccc1 (stereo unspecified)
inactive: [1] 42.6% | [2] 57% | [3] 57.6% | [4] 45.1% | [6] 44.8% | [10] 33.2% | [7] 42.1% | [8] 46.5% | [9] 29.6%

NC(=O)OCCn1cc(-c2nc(-c3c[nH]c4ncccc34)cs2)c2ccccc21
active: [10] 5.49% | [9] 4.32%
inactive: [1] 63.3% | [2] 53% | [3] 65.9% | [4] 39.2% | [6] 49.1% | [7] 36.9% | [8] 42.9%

Cc1ccc(/C=C2\CN(C(=O)C(Cl)Cl)C/C(=C\c3ccc(C)cc3)C2=O)cc1
active: [1] -35.9% | [2] -11.7% | [3] -53.7% | [4] -16.4% | [6] -47.9% | [10] -37.3% | [7] 2.86% | [8] -68.6% | [9] -63%

Cn1cc(-c2csc(-c3cn(C)c4ccc(Br)cc34)n2)c2cnccc21
active: [1] -28.7% | [3] -32.6% | [4] -79% | [6] -90.9% | [10] -67.5% | [7] -75.1% | [8] -92.4% | [9] -77.8%
inactive: [2] 102%

NC(CSC(c1ccccc1)(c1ccccc1)c1ccc2c(c1)OCO2)C(=O)O (stereo unspecified)
inactive: [1] 14.6% | [2] 75% | [3] 26.6% | [4] 55.3% | [6] 10.9% | [7] 18.5% | [8] 51.1%
active: [10] -20.9% | [9] -32%

CNC(=O)c1c(NC(=O)c2ccc(C(C)(C)C)cc2)sc2c(CN(C)C)c(O)ccc12
active: [4] 8.39% | [5] -72.5% | [8] -76.9% | [9] -68.5%
inactive: [1] 27% | [2] 95% | [3] 17.1% | [6] 19% | [7] 17.7%

O=C1OCC2=C1C(c1cccc(F)c1)c1cc3c(cc1N2CCO)OCO3 (stereo unspecified)
active: [9] 7.08%
inactive: [1] 33.4% | [2] 67.6% | [3] 51.2% | [4] 32% | [5] 14.2% | [6] 34.6% | [7] 43% | [8] 24.5%

CCCCCCNc1nc(NCCCCCC)c2[nH]c(NCCCCCC)nc2n1
active: [3] 1.94% | [6] -12.9% | [7] 7.63% | [9] -2.12%
inactive: [1] 48.2% | [2] 92.1% | [4] 75.7% | [5] 48.1% | [8] 68.2%

C/C(C=O)=C\c1ccc2c(c1)OCO2
inactive: [1] 102% | [2] 85.2% | [3] 135% | [4] 108% | [6] 104% | [10] 99.9% | [7] 105% | [8] 107% | [9] 118%

c1ccc(CNc2ccc3nc(CCC4CCCCC4)[nH]c3c2)cc1
inactive: [1] 68.2% | [2] 71.4% | [3] 86.7% | [4] 80.1% | [6] 44.7% | [10] 58.3% | [7] 72.5% | [8] 62.2%
active: [9] 1.16%

CCNCc1ccc(O)c2ncccc12
inactive: [1] 24.1% | [2] 62.4% | [3] 38% | [4] 27.8% | [7] 17.6% | [8] 39.6% | [9] 80.7%
active: [6] -8.24% | [10] 8.59%

CC(C)C[C@@H](C(=O)N[C@H](C(=O)OC1CCCC1)c1ccccc1)[C@H](O)C(=O)NO
inactive: [1] 55.6% | [2] 70.1% | [3] 69.2% | [5] 92.4% | [6] 65.7% | [10] 41.1% | [7] 56% | [8] 67.8% | [9] 78.6%

CC(=O)c1cc(-c2ccccc2N)n(-c2ccc3c(c2)OCO3)c1C
active: [2] -0.426% | [5] 2.71% | [9] -18.6%
inactive: [1] 43.4% | [3] 31.6% | [6] 38.8% | [10] 18.4% | [7] 19.5% | [8] 23.9%

CNCc1cccc2c1OCCOCCN(C)C(=O)CN(C)S(=O)(=O)c1ccc(cc1)-c1cnc(N)c(n1)C(=O)N2
inactive: [3] 40.4% | [6] 46.5% | [10] 23.5% | [7] 11.9% | [9] 19.9%
active: [1] 6.92% | [2] -33.3% | [4] -6.9% | [8] -40.3%

COc1cccc2c(N=NC(=O)c3ccc(S(N)(=O)=O)cc3)c(O)[nH]c12
inactive: [1] 99.4% | [2] 95.8% | [3] 99.7% | [5] 104% | [6] 118% | [10] 87.1% | [7] 95.5% | [8] 95.6% | [9] 109%

O=C(Cn1nnc([N+](=O)[O-])n1)c1ccccc1
inactive: [1] 96.5% | [2] 112% | [3] 101% | [5] 93.2% | [6] 63.6% | [7] 87% | [8] 102% | [9] 100%

CS(=O)(=O)Nc1cncc(-c2ccc3ncnc(Nc4ccc(F)c(Cl)c4)c3c2)c1
active: [6] -4.23% | [10] 8.87%
inactive: [1] 33.1% | [2] 55.7% | [3] 10.5% | [5] 61.9% | [7] 43.1% | [8] 62% | [9] 32.5%

Cc1c(Cl)cccc1C(=O)Nc1nc2c(s1)CN(C(=O)Nc1cccc(C(F)(F)F)c1)CC2
inactive: [1] 21.5% | [2] 39.3% | [3] 46.6% | [6] 38.3% | [10] 15.1% | [7] 22.5% | [8] 29.1%
active: [5] 7.19% | [9] 7.09%
